In the library only some 15% were active in any assay of this set; here they are far more common.
ALOX12 inh: blocks human arachidonate 12S-lipoxygenase; purified 12hLO, xylenol orange hydroperoxide absorbance; Potency, µM (top dose mostly 108 µM), actives largely listed as inhibitors; actives 1.1% (n = 580,000); AID 1671190
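Hydroperoxide product was detected by ferrous iron/xylenol orange as the 573 to 405 nm absorbance ratio. Arachidonic acid at 40 uM (final) was turned over for 30 min at room temperature by 150 nM human 12hLO, pH 7.0 Hepes buffer, after 15 min compound preincubation.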
RORgamma inh: blocks mouse ROR gamma transcriptional activity | Potency, µM (series often up to 53.6 µM), usual class: inhibitors | AID 2551 | Drosophila S2 Gal4-RORgamma UAS-luciferase reporter, 20 h | actives 5.4% (n = 310,000) | P51450; also: nearly all actives have a fitted effect of over 60% in size
Target sequence (P51450 whole entry, looked up, the tested form may be a part): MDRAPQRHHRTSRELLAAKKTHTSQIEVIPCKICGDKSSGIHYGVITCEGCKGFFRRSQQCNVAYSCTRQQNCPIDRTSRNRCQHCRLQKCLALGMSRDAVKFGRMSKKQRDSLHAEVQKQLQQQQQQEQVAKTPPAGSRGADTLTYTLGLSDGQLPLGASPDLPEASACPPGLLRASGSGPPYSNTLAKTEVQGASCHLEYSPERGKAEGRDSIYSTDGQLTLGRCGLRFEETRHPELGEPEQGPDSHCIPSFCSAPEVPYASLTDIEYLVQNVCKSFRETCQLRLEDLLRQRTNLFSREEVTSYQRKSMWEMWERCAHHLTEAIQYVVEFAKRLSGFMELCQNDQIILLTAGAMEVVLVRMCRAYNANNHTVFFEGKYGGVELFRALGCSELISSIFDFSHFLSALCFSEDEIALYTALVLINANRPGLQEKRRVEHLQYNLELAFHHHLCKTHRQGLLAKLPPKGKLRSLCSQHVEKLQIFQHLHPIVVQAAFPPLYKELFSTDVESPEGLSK
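A Gal4/UAS one-hybrid system in insect cells: metallothionein-promoter Gal4–ROR gamma fusion plus Photinus luciferase reporter. Copper sulfate 700 uM final, 20 hr ambient incubation, luminescent detection after 10 min with reagent.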
TDP1 cell noCPT: qHTS for Inhibitors of human tyrosyl-DNA phosphodiesterase 1 (TDP1): qHTS in cells in absence of CPT; DT40 Tdp1-/- hTDP1 cells, no CPT, ATP luminescence, 48 h; Potency, µM (doses to about 46.2 µM), actives largely listed as inhibitors; actives 15% (n = 420,000); also: nearly all actives have a fitted effect of over 55% in size
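Stably hTDP1-transfected Tdp1-null chicken DT40 cells were treated with library compounds minus camptothecin and grown for at least 48 hr at 37 °C, after which cellular ATP was quantified by luminescence.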
ELG1 DNA repair: inhibitors of ELG1-dependent DNA repair in HEK293T cells; HEK293T ELG1-luciferase reporter, luminescence, 16 h; DNA damage induced by 5-fluorouridine; Potency, µM (doses to about 46.1 µM), hits mostly inhibitors; actives 2.3% (n = 330,000); AID 504467; also: nearly all actives have a fitted effect of over 55% in size
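HEK293T cells expressing luciferase-tagged ELG1 (2,000/well) received 5-Fluorouridine plus compound or DMSO for 16 hr at 37 °C. Luciferase was read by ONE-Glo luminescence after 30 min at room temperature.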
DT40 TDP1 CPT: growth inhibition of DT40 Tdp1-/-;hTDP1 cells with camptothecin (screen for TDP1 inhibitors); chicken DT40 Tdp1-/-;hTDP1 cells + 20 nM CPT, ATP luminescence, 48 h; Potency, µM (titrated, usually from 46.2 µM), hits mostly inhibitors; actives 12% (n = 420,000); AID 686979; also: nearly all actives have a fitted effect of over 55% in size
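Chicken DT40 Tdp1-/- cells stably complemented with human TDP1 were seeded at 400 cells/well in medium containing 20 nM camptothecin, exposed to pin-transferred compounds, and grown at 37 °C for at least 48 hr. Viability was read as ATP luminescence.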
Gal4-VP16 FLuc: inhibits Gal4-VP16 luciferase reporter, ROR gamma counter-screen | Drosophila S2 Gal4-VP16 UAS-luciferase, luminescence, 20 h | Potency, µM (top dose mostly 53.6 µM), actives largely listed as inhibitors | actives 3.5% (n = 310,000);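 also: Gal4-VP16 expression switched on by copper sulfate through the metallothionein promoter; nearly all actives have a fitted effect of over 50% in size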
Numbers stand for hits; - = inactive; ? = inconclusive; . = not tested or not shown; [ ] = remark or other dose. Calls follow the shape of the dose curve; as a rule, active = well fitted curve in the direction sought with a large enough effect; inconclusive = small, poorly fitted or top-dose-only effect, or another doubt; inactive = no such curve, though single readings can be large; an effect the other way counts as inactive or inconclusive.

SMILES	ALOX12 inh	RORgamma inh	TDP1 cell noCPT	ELG1 DNA repair	DT40 TDP1 CPT	Gal4-VP16 FLuc
N/C(=N\OC(=O)c1ccc(=O)n(Cc2ccc(Cl)cc2)c1)c1ccccn1	-	-	?	-	21µM	-
CC(C)(C)c1ccc(NC(=O)c2cc(C3CCCN(S(=O)(=O)c4cccc5cccnc45)C3)on2)cc1 (centres undefined)	-	.	12µM	.	23µM	.
O=C(/C=C/c1ccc(F)cc1)NCC1Cc2cccc(-c3ncccn3)c2O1 (centres undefined)	-	.	18.4µM	.	?	.
COc1cccc(CNC(=O)CN2C(=O)NC3(CCCCC3)C2=O)c1	-	.	.	.	.	.
CCOC(=O)NC(Nc1ccc(F)c(Cl)c1)(C(=O)OCC)C(F)(F)F (centres undefined)	-	.	.	.	.	.
CCN(Cc1ccccc1)C(c1ccc(C)cc1)c1nnnn1C(C)(C)CC (centres undefined)	-	-	13µM	-	?	?
COc1ccc(/C(N)=N/OC(=O)c2c(-c3ccccc3Cl)noc2C)cc1OC	-	-	?	-	20.6µM	10µM
COc1ccc(C(=O)c2coc3c2C(=O)C(=O)c2ccccc2-3)cc1	?	11µM	4.6µM	?	2.6µM	?
O=C(Nc1cccc(NC(=O)c2ccco2)c1)c1ccccc1	?	-	-	-	-	-
Cc1ccc(C)c(NS(=O)(=O)c2ccc(NC(=O)CSc3ccc(Cl)cc3)cc2)c1	-	-	-	?	-	-
O=C1CN(C(=O)c2ccccc2Cl)c2ccccc2N1	-	-[1.91 µM]	?	-	-	-
COC(=O)c1cc(Br)ccc1O	-	.	.	.	.	.
Cc1cc(C(=O)Nc2nc(-c3ccc(C)c(C)c3)c(C)s2)no1	-	.	.	.	.	.
O=c1oc2ccccc2c(Nc2ccc(F)cc2)c1[N+](=O)[O-]	-	-	?	-	?	-
CCOC(=O)C(c1ccccc1)C(Nc1ccc(Cl)c(Cl)c1)c1ccccn1 (centres undefined)	-	-	9.2µM	-	?	?
COc1cccc2nc3cc(C)c(C)cc3nc12	?	10µM	18.4µM	?	13µM	?
Cn1c(CO)c(-c2ccccc2)c2cc([N+](=O)[O-])ccc21	-	-	?	-	-	-
FC(F)(F)c1nc2ccccc2n2c(-c3ccc(Cl)cc3Cl)nnc12	-	-	21µM	-	21µM	-
Cc1ccc2nc(Nc3nc(-c4ccccc4)cc(=O)[nH]3)nc(C)c2c1	-	?	8.2µM	-	13µM	13µM
Cc1cc(C)c(S(=O)(=O)NCCn2c(C)cnc2C2CC2)c(C)c1	-	.	.	.	.	.
O=c1c2c3c(sc2nc(NCCO)n1-c1ccccc1)CCCC3	-	-	12µM	?	6.5µM	-
COc1ccc(CC(=O)Nc2ccc(-c3nnc(-c4ccccc4)o3)cc2)cc1OC	-	-	-	?	-	-
COc1ccc2c(c1)/C(=N/OC(=O)c1cc(SC)ccc1Cl)CCC2	-	.	.	.	.	.
O=C(c1ccco1)N1CCN(c2ncnc3c2nnn3Cc2ccccc2Cl)CC1	-	?	23µM	23µM	?	-
CCCC(CCC)C(=O)Nc1ccc(OC)cc1	-	.	.	.	.	.
SMILES	ALOX12 inh	RORgamma inh	TDP1 cell noCPT	ELG1 DNA repair	DT40 TDP1 CPT	Gal4-VP16 FLuc
C/C(=N\Nc1nc2c(s1)CCCC2)c1ccccc1	-	12.6µM	14.6µM	?	16.4µM	?
CC#CC[N+](C)(C)CCCCCCCCCCCC	-	?	0.46µM	-	0.58µM	7.1µM
CN(c1ccccc1)S(=O)(=O)c1cccc(NC(=O)Cn2cnc3ccccc3c2=O)c1	-	?	16.4µM	?	20.6µM	-
Cc1cc(OCC(=O)N(Cc2ccc(N(C)C)cc2)CC2CCCO2)ccc1Cl (centres undefined)	-	.	-	.	23µM	.
CN(C)CCCCCCNc1nccc(N2CCN(C)CC2)n1	.	.	20µM	.	10µM	.
CN1C[C@@H](N)C[C@H]1c1nc(-c2ccc3c(c2)OCO3)no1	-	.	.	.	.	.
N=C(N)SCc1nc2ccccc2c(=O)n1-c1ccccc1	-	-	18.4µM	?	?	?
S=C(NCCCc1cnc[nH]1)NCCCN(Cc1ccc(Cl)cc1)c1ncc(Br)cn1	.	.	7.9µM	.	13µM	.
Cc1ccc(C(=O)CC(=O)c2cccc(F)c2)c(O)c1	-	11µM	6.5µM	-	7.3µM	?
Cc1ccc(C)c(NC(=S)NC(NC(=O)Cc2cccc3ccccc23)C(Cl)(Cl)Cl)c1 (centres undefined)	?	?	6.5µM	?	8.2µM	?
Cc1ccc(C2Cn3nnc(C(=O)N4CCC(C(=O)Nc5ccc(F)c(Cl)c5)CC4)c3CO2)cc1 (centres undefined)	-	.	.	.	.	.
COc1ccc([C@H]2CC(=O)C[C@@H](CCn3cc(-c4ccccc4)nn3)O2)cc1	10µM	.	?	.	?	.
Cc1ccccc1Cn1nc(C)c(NC(=O)C2(C)CC2(Cl)Cl)c1C (centres undefined)	-	-	-	-	-	-
Cc1nc(-c2cc3ccc(OC(=O)C4CC4)cc3oc2=O)cs1	-	.	.	.	.	.
CCCc1ccc(Oc2cc(-n3ncc(C(C)=O)c3C)nc(C)n2)cc1	-	.	.	.	.	.
COC(=O)c1ccc(CCNC(=O)c2cccc(OC)c2)cc1	-	.	.	.	.	.
COc1cc2oc(=O)c(CC(=O)NCc3ccc4c(c3)OCO4)c(C)c2cc1OC	-	.	.	.	.	.
CCOC(=O)c1c(NC(=O)CSc2nnc(CNc3ccc(Cl)cc3)o2)sc(C)c1C	-	-	13µM	-	?	-
COc1ccccc1-n1c2c(cc(C#N)c1=O)C(=O)CC(C)(C)C2	-	.	.	.	.	.
O=C(OCC(=O)C12CC3CC(CC(C3)C1)C2)c1cccnc1	-	-	-	-	-	-
CCCn1ncc(C(=O)NC2CCCN(Cc3ccc(Cl)cc3)C2)c1C (centres undefined)	-	-	-	-	?	-
CN(C)Cc1ccc(CNC(=O)CNC(=O)Nc2ccccc2)cc1	-	.	.	.	.	.
COc1ccc(C2c3c(oc4ccccc4c3=O)C(=O)N2CCCN2CCOCC2)cc1 (centres undefined)	.	.	23µM	.	?	.
CC(=O)c1ccc(NC(=O)c2cn(CCC#N)nc2-c2cccs2)cc1	-	.	.	.	.	.
COc1ccc(-c2noc(-c3nnn4c3COC(c3ccc(C)cc3C)C4)n2)c(OC)c1 (centres undefined)	-	.	.	.	.	.
